In PubChem BioAssay (NCATS):
Several values for one entry are separate records, joined by “and”; a condition that tells them apart may be missing. Equal values may be shown once. Results filed as inconclusive are left out. Unmarked numbers belong to inactive results. Activity calls are given as the source filed them. Calls come from the whole dose curve; as a rule, active = well fitted curve in the direction sought with a large enough effect; inconclusive = small, poorly fitted or top-dose-only effect, or another doubt; inactive = no such curve, though single readings can be large or run the other way. Where a SMILES comes first, the peptide text is derived from it. Bridges are numbered along the chain shown (N, C = ends). [ ]: non-standard residue; d: D form. The star is where a group is joined. X1 = CC[C@@H](C)[C@@H](N)C1=N[C@H](C(=O)*)CS1; d(aIle) = CC[C@H](C)[C@@H](N)C(=O)O; pGlu = O=C1CC[C@@H](C(=O)O)N1; dOrn = NCCC[C@@H](N)C(=O)O
% is set by controls: 0 for no effect and ±100 for the full control effect; potency is the fitted concentration of half-maximal effect.

Assay: qHTS Assay for Identifying Gametocytocidal Compounds (AID 743244);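 for max response: actives lower the fluorescent signal which means gametocytes are killed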
Conditions: P. falciparum 3D7 stage III-V gametocytes, alamarBlue, 72 h; max response: stronger effect = lower value
Text: Malaria cases and deaths have dropped 50% in 29 countries since 2000 due to the combined effects of long-lasting insecticidal bednets, indoor residual spraying, and artemisinin-based combination therapies (ACTs). This success has raised hopes for malaria eradication and consequently stimulated interest in developing new reagents that block gametocyte transmission such as novel and safe gametocytocidal drugs. However, previous drug development efforts have focused primarily on the asexual parasites that cause symptoms, but not malaria transmission. Consequently, patients can remain infectious for weeks after the clearance of asexual parasites and clinical symptoms. To be transmitted from person to person via a mosquito, the parasites must switch from asexual to sexual development and produce male and female gametocytes. Malaria gametocytes consist of five stages (I, II, III, IV and V). The late stage gametocytes (III, IV and V) are difficult to be cultured in vitro and the long lifespan of mature gametocytes allows them being transmitted from host to mosquitoes unless they are completely eliminated by gametocytocidal agents. To identify gametocytocidal compounds which are capable of killing late stage P. falciparum gametocytes, a high throughput gametocyte viability assay was employed. This assay uses oxidoreduction indicator, alamarBlue, as a general measure of metabolic activity of gametocytes. Within live cells, the nonfluorescent resazurin is reduced to resorufin, a bright red fluorescence dye. Fluorescence decreases upon treatment of gametocytocidal compounds. P. falciparum gametocyte (3D7 strain) was used in this study.
The 1536-well gametocycidal viability assay was based on the previous method of Tanaka et al. Stage III-V gametocytes were tested against three compound libraries, including 4265 compounds from NCGC pharmaceutical collection, 400 from Malaria Box library, and 550 from an internal collection of kinase inhibitors. Briefly, 2.5 ul/well incomplete medium was dispensed into each well of 1,536-well plates using the Multidrop Combi followed by 23 nl compound transferring using the NX-TR Pintool (WAKO Scientific Solutions, San Diego, CA). Then, 2.5 ul/well of gametocytes was dispensed with a seeding density of 20,000 cells/well using the Multidrop Combi. The assay plates were incubated for 72 h at 37C with 5% CO2. After addition of 5 ul/well of 2X AlamarBlue dye (Life Technologies, cat. no. DAL1100), the plates were incubated for 24 h at 37C with 5% CO2 and then were read in a fluorescence detection mode (Ex = 525 nm, Em = 598 nm) on a ViewLux plate reader (PerkinElmer).
Work on CC(CCc1ccc(O)cc1)NCC(O)c1ccc(O)cc1 (stereo not given) yielded a max response of 16.5%. With COc1ccc2c(=O)c(C)c(-c3ccccc3)oc2c1CN(C)C the max response was 1.87%. Cn1c(=O)c2c(ncn2CCOC(=O)C(C)(C)Oc2ccc(Cl)cc2)n(C)c1=O gave a max response of 17.7%. C[C@@H]1O[C@@H]1P(=O)(O)O showed a max response of -12.6%. O=C1c2ccccc2C(=O)c2c1ccc(O)c2O showed a max response of 2.07%. In the case of CCCC(=O)O, the max response is reported as -0.429%. Work on CO[C@H]1C[C@H](O[C@H]2[C@H](C)[C@@H](O[C@@H]3O[C@H](C)C[C@H](N(C)C)[C@H]3O)[C@@H](C)C[C@]3(CO3)C(=O)[C@H](C)[C@@H](O)[C@@H](C)[C@@H](C)OC(=O)[C@@H]2C)O[C@@H](C)[C@@H]1O yielded a max response of -2.69%. In the case of COc1cc(S(C)=O)ccc1-c1nc2ncccc2[nH]1 (stereo not given), the max response is reported as 11.9%. Cc1cccc(C)c1Nc1ncccc1C(=O)O showed a max response of 11.3%. With Cc1cc(C(=O)NCCc2ccc(S(=O)(=O)NC(=O)NN3CCCCCC3)cc2)no1 the max response was 4.46%. Compound OC[C@H]1O[C@@](CO)(O[C@H]2O[C@H](CO)[C@@H](O)[C@H](O)[C@H]2O)[C@@H](O)[C@@H]1O has a max response of 6.47%. Compound CCOC(=O)c1c[nH]c2cc(OCC(C)C)c(OCC(C)C)cc2c1=O has a max response of -10.7%. With CN(C)CCCSc1ccccc1NC(=O)/C=C/c1ccccc1 the max response was -4.09%. Compound CCCOC(=O)c1ccccc1O has a max response of -13%. Compound CCN(CC)C(=O)c1cccnc1 has a max response of -8.37%. Work on C[C@@H]1C[C@H]2[C@@H]3CCC4=CC(=O)C=C[C@]4(C)[C@@]3(F)[C@@H](O)C[C@]2(C)[C@@]1(O)C(=O)COC(=O)c1cccc(S(=O)(=O)O)c1 yielded a max response of 12.5%. In the case of CC(=O)OCC(=O)[C@@]1(O)CC[C@H]2[C@@H]3CCC4=CC(=O)CC[C@]4(C)C3=CC[C@@]21C, the max response is reported as -8.18%. For FC(F)(F)C(F)(F)C(F)(F)C(F)(F)C(F)(F)F, the max response was -2.45%. With N[C@H](CC(=O)O)C(=O)O the max response was 2.16%. O=C1CC[C@@H](C(=O)N[C@H]2C[C@@H]2c2ccccc2)N1 gave a max response of -4.02%. CC(C)[C@@H]1CC[C@@H](C)C[C@H]1O gave a max response of 20.4%. For C=C1c2c(Cl)ccc(O)c2C(O)=C2C(=O)[C@]3(O)C(O)=C(C(N)=O)C(=O)[C@@H](N(C)C)[C@@H]3[C@@H](O)[C@H]12, the max response was 2.94%. For FCOC(C(F)(F)F)C(F)(F)F, the max response was -7.47%. With CS(=O)(=O)OCC(O)C(O)COS(C)(=O)=O (stereo not given) the max response was -2.1%. With H-RKDVY-OH the max response was -13.7%. For CNC(=O)OCc1cccc(COC(=O)NC)n1, the max response was 8.67%. With Cc1cc(O)c2c(c1)O[C@@]1(C)CC[C@H]3C(C)(C)CCCC34CO[C@@H]2[C@H]41 (stereo not given in full) the max response was 20.1%. With O=C1/C(=C\c2cccs2)CCC/C1=C\c1cccs1 the max response was 5.47%. O=C(O)c1ccc(OCCn2ccnc2)cc1 showed a max response of 0.359%. CC[C@H](C)[C@H](NC(=O)[C@H](Cc1ccccc1)NC(=O)[C@H](C)NC(=O)[C@H](CC(=O)O)NC(=O)[C@H](CCCCN)NC(=O)[C@H](CO)NC(=O)[C@@H]1CCCN1C(=O)[C@@H]1CCC(=O)N1)C(=O)NCC(=O)N[C@@H](CC(C)C)C(=O)N[C@@H](CCSC)C(N)=O ([pGlu]PSKDAFIGLM-NH2) showed a max response of 13.3%. With Cc1cccc(C)c1NC(=O)C1CCCCN1C (stereo not given) the max response was -1.88%. Cc1ccccn1 showed a max response of 2.7%. In the case of CC[C@@H]1/C=C(\C)C[C@H](C)C[C@H](OC)[C@H]2O[C@@](O)(C(=O)C(=O)N3CCCC[C@H]3C(=O)O[C@H](/C(C)=C/[C@@H]3CC[C@@H](Cl)[C@H](OC)C3)[C@H](C)[C@@H](O)CC1=O)[C@H](C)C[C@@H]2OC, the max response is reported as -7.71%. In the case of CC(C)(C)c1ccc2c(S(=O)(=O)O)c(C(C)(C)C)ccc2c1, the max response is reported as 10.3% and 35.8%. Work on NC[C@@H]1O[C@H](O[C@H]2[C@@H](O)[C@H](O[C@@H]3[C@@H](O)[C@H](N)C[C@H](N)[C@H]3O[C@H]3O[C@H](CO)[C@@H](O)[C@H](O)[C@H]3N)O[C@@H]2CO)[C@H](N)[C@@H](O)[C@@H]1O yielded a max response of 20.3%. For CC1=CCC2CC1C2(C)C (stereo not given), the max response was 3.27%. With CO[C@H]1O[C@@H]2O[C@@]3(C)CC[C@H]4[C@H](C)CC[C@@H]([C@H]1C)[C@@]24OO3 the Potency was 83.3 nM (active). Work on CC[C@H](CC[C@@H](C)[C@H]1CC[C@H]2[C@@H]3CC=C4C[C@@H](O)CC[C@]4(C)[C@H]3CC[C@]12C)C(C)C yielded a max response of 14.2%. For CC[C@@H](C)[C@@H](N)C1=N[C@H](C(=O)N[C@@H](CC(C)C)C(=O)N[C@@H](CCC(=O)O)C(=O)N[C@@H](C(=O)N[C@@H]2CCCCNC(=O)[C@@H](CC(N)=O)NC(=O)[C@@H](CC(=O)O)NC(=O)[C@@H](Cc3cnc[nH]3)NC(=O)[C@@H](Cc3ccccc3)NC(=O)[C@@H]([C@H](C)CC)NC(=O)[C@@H](CCCN)NC2=O)[C@@H](C)CC)CS1 (X1-LE[d(aIle)][dK][dOrn][dI][dF][dH][dD][dN]; lactam 4-C), the max response was 17.8% and -1.65%. Compound COC1[C@@H](O[C@@H]2O[C@H](C)[C@@H](O[C@H]3C[C@@](C)(O)[C@H](OC(=O)CC(C)C)[C@H](C)O3)[C@H](N(C)C)[C@H]2O)[C@@H](CC=O)C[C@@H](C)[C@@H](O)/C=C/C=C/C[C@@H](C)OC(=O)C[C@H]1OC(C)=O (stereo not given in full) has a max response of 6%.
